Source: PubChem
Sfp inh: inhibitors of Bacillus subtilis Sfp phosphopantetheinyl transferase | 310,000 compounds, 3.5% hits | Q9F4F7 | Potency, µM, inactives show largest response in the series, negative = inhibition, usual class: inhibitors | Biochemical Sfp PPTase activity, qHTS;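 further: the enzyme is Sfp with the accession as filed and its product quenches rhodamine fluorescence; potency means the concentration at half of the fitted maximal effect; 0% = enzyme reaction without inhibitor and -100% = no enzyme wells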
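After 15 min at room temperature with compound, 15 nM Sfp received 5 uM rhodamine-CoA plus 12.5 uM BHQ-2-ybbR (50 mM Hepes pH 7.6, 10 mM MgCl2). Rate came from the fluorescence difference over 30 min, ex 525/em 598 nm.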
MmCpn inh: blocks the Methanococcus maripaludis chaperonin Mm-Cpn | 330,000 compounds, 0.031% hits | purified Mm-Cpn ATPase, ADP Transcreener TR-FRET | Potency, µM (series often up to 76.9 µM), inactives show at the top dose activity, negative = inhibition, usual class: inhibitors; further: potency means the concentration at half of the fitted maximal effect; nearly all actives have a fitted effect of over 80% in size
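Measured: ADP formation by purified Mm-CPN. Conditions: 25 nM protein, 10 uM ATP, Tris pH 7.4 with Mg2+, K+ and DTT, 37°C for 30 min. Detection: Transcreener HTRF after 30 min at room temperature.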
VDR inhibitor: blocks the human vitamin D receptor; P11473; VDR-SRC2-3 peptide fluorescence polarization, 2 h; 400,000 compounds, 0.93% hits; Potency, µM, inactives show max response, negative = inhibition, most hits filed as inhibitors; further: potency means the concentration at half of the fitted maximal effect
Target sequence (P11473 whole entry, looked up): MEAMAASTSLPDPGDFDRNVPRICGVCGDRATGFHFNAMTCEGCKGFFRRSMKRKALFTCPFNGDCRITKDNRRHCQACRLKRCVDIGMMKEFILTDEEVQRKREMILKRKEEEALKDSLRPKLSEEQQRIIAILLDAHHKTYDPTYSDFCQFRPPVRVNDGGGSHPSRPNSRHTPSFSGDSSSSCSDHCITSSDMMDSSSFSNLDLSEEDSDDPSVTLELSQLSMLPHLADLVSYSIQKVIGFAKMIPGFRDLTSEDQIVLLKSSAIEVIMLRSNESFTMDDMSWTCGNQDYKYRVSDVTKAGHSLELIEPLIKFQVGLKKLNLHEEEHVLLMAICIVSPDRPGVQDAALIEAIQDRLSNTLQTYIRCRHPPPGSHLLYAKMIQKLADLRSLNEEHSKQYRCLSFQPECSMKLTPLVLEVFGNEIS
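VDR–SRC2-3 interaction, FP format. Cmpds 23 nl via pintool, brief spin, 2 h ambient incubation.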
PLK1 PBD block: blocks phosphopeptide binding to human PLK1 polo-box domain; P53350; Plk1 PBD binding of FITC phosphopeptide, fluorescence polarization; Potency, µM, inactives show max response, negative = inhibition, usual class: inhibitors; 360,000 compounds, 2.8% hits; AID 720504; further: potency means the concentration at half of the fitted maximal effect; series mostly up to about 57 µM; nearly all actives have a fitted effect of over 65% in size
G9a block: inhibitors of human histone lysine methyltransferase G9a; 350,000 compounds, 8.8% hits; Potency, µM (highest dose often 102 µM), inactives show at the highest dose activity, negative = inhibition, usual class: inhibitors; G9a H3K9 monomethylation, AlphaScreen, 2 h; Q96KQ7; further: potency means the concentration at half of the fitted maximal effect; nearly all actives have a fitted effect of over 75% in size
Target sequence (Q96KQ7 913-1193 limits assumed): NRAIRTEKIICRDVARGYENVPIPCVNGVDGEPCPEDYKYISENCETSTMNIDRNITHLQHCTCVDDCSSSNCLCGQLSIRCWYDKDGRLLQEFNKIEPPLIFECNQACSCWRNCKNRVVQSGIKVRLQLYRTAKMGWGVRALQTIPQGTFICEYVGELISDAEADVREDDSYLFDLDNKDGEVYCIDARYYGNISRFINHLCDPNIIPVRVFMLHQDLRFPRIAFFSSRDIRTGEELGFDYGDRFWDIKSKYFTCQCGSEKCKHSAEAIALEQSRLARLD
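Signal arises when biotinylated H3K9 peptide, once monomethylated, bridges streptavidin donor and antibody-captured acceptor beads. Enzyme at 20 nM was preincubated 15 min with test compounds; peptide 500 nM and SAM 20 uM then reacted for 2 h.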
CCT modulator: changes cytosolic chaperonin activity | purified chaperonin ATPase assay, HTRF ADP detection, 30 min | activity change, % (no concentration beside the values), hits read low | 360,000 compounds, 0.3% hits | AID 651819; in the data active means activity change below about -30%
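First, chaperonin was dispensed at 40 nM or 20 nM final depending on batch activity. Next, compounds were pinned at 76 uM and ATP added at 10 uM. After 30 min at 37 °C, ADP detection reagents ran 30 min at ambient temperature.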
* hit, by the source's call; ? = inconclusive; / = no result shown; [ ] = remark or other dose. An excerpt weighted towards active compounds, which were near 10% of everything screened. Unless noted, the call rests on the fitted dose curve; in most records, active means well fitted curve in the direction sought with a large enough effect; inconclusive means small, poorly fitted or top-dose-only effect, or another doubt; inactive means no such curve, though single readings can be large; an effect the other way counts as inactive or inconclusive. Unless noted, on the % scale 0 is the no-effect control and ±100 the full control effect.

SMILES	Sfp inh	MmCpn inh	VDR inhibitor	PLK1 PBD block	G9a block	CCT modulator
CO/N=C\c1ccc(C(=O)N2[C@H](c3ccc(C)cc3)[C@@H](C)CC[C@H]2C(=O)OC)cc1	15%	/	/	/	/	/
O=c1cc(CSc2ccc(Cl)cc2)[nH]c2[nH]n(-c3ccccc3)c(=O)c12	3%	3%	?	-17%	40µM*	0
COc1ccc2c(CN3CCN(Cc4ccccc4)CC3)cc(=O)oc2c1	/	/	/	-6%	/	0
CC(Sc1ccccc1)C(=O)Nc1ccc(N2CCOCC2)cc1 (stereo unspecified)	7%	1%	7%	?	-15%	-3
CCS(=O)(=O)N1CCC2(CC1)OC(=O)C(C)=C2C(=O)NCc1ccc(OC)c(OC)c1	/	/	8%	/	7%[59 µM]	/
O=c1cc(O)c2sc(Nc3ccc(F)c(Cl)c3)nc2[nH]1	-100%	-1%	?	-4%	28µM*	-1
N#CC(=C1Nc2ccccc2N1)S(=O)(=O)c1ccccc1	0%	-3%	50µM*	3.4µM*	/	1
CC(C)(C)c1ccc(/C=N/NC(=S)NCc2ccccc2)cc1	14%	-2%	12%	-4%	24%[59 µM]	1
COc1ccccc1N1CCN(/N=C\c2ccccc2)CC1	6%	1%	-6%	4%	-13%[0.501 µM]	4
CCN(CC)C(=O)CN1CCN(c2ncccn2)CC1	89µM*	-1%	15%	1%	5.6µM*	-1
COc1ccc(-c2[nH]ncc2CN(C)C(C)c2ccncn2)c(F)c1 (stereo unspecified)	9%	0%	-5%	-6%	/	-1
CCc1ccc(NC(=O)c2ccc3c(O)c(S(=O)(=O)c4ccc(Cl)cc4)c(=O)[nH]c3c2)cc1	/	/	0%	/	-1%[59 µM]	/
CCCN(C(=O)C1CCN(S(=O)(=O)c2c(C)noc2/C=C/c2ccc(C)cc2)CC1)c1ccccc1F	/	/	-8%	/	20%[59 µM]	/
COc1ccc(CCNC(=S)N2CCC(C(N)=O)CC2)cc1	56µM*	0%	-1%	34µM*	-128%[59 µM]	-1
CC(C)(C)OC(=O)N1CCC(c2c(C(=O)NCc3ccc4c(c3)OCO4)cnn2-c2ccc(F)cc2F)CC1	/	/	5%	/	-8%[59 µM]	/
O=C(c1ccc(Cl)cc1Cl)n1nnc2ccccc21	-18%	/	3.5µM*	/	/	/
COC(=O)c1cccc(-c2ccc(C(c3c(C)[nH][nH]c3=O)c3c(C)[nH][nH]c3=O)o2)c1	8.9µM*	-4%	-27%	24µM*	2.2µM*	-2
CCOC(=O)c1c(-c2ccc(C)o2)csc1NC(=S)NC(=O)c1ccccc1Br	3.5µM*	-18%	-5%	-16%	32µM*	-2
CCN(C(=O)COC(=O)c1cc(OC)ccc1Br)C1CCS(=O)(=O)C1 (stereo unspecified)	/	2%	-3%	-10%	/	-2
Nc1nc(Sc2ccc(C(F)(F)F)cc2[N+](=O)[O-])n[nH]1	11%	1%	14%	-6%	-8%[12.7 µM]	-2
Cc1ccccc1C(=O)Nc1cc2c(cc1N1CCCCC1)n(C)c(=O)n2C	/	/	17%	/	16µM*	/
Cc1cccc(CNc2ncncc2-c2cccc(NS(C)(=O)=O)c2)c1	-24%	/	-22%	/	/	/
CCOC(=O)CN(C(=O)CSc1nnc(-c2ccncc2)n1CCCN(C)C)c1ccccc1	-14%	1%	-4%	-2%	2.8µM*	0
CS(=O)(=O)c1ccccc1-c1nnc(NC(=O)C2=COCCO2)o1	/	-1%	-2%	4%	25µM*	0
CCOC(=O)N1CCN(C(=O)c2ccc3c(=O)n(CC4CCCO4)c(=S)[nH]c3c2)CC1 (stereo unspecified)	-1%	1%	-1%	0%	40µM*	-1
SMILES	Sfp inh	MmCpn inh	VDR inhibitor	PLK1 PBD block	G9a block	CCT modulator
COC(=O)C1=C(C)OC(N)=C(C#N)C1c1ccc(OC)c(OC)c1OC (stereo unspecified)	23%	0%	-12%	-13%	-1%[12.7 µM]	-4
COc1ccc(NC(=O)CSc2nc(C)cc(C)c2C(=O)Nc2cccc(C)c2)cc1	/	/	11%	/	6%[59 µM]	/
CC(C)n1cc(/C=C2/SC(=O)N(CC(=O)N3CCCC3)C2=O)c2ccccc21	6%	0%	-11%	-7%	-40%[59 µM]	-1
Cc1nc2ccc(NC(=O)c3ccc(Cl)c([N+](=O)[O-])c3)cc2s1	1%	1%	7%	-3%	?	0
CCCC(C)c1nc(C(N)=O)c2[nH]c(=O)n(-c3ccc(OC)cc3OC)c2n1 (stereo unspecified)	8%	0%	-23%	7%	-5%	-78*
CCOc1nc(Nc2ccc(OC)c(Cl)c2)nc(N2CCN(c3ccc(OC)cc3)CC2)n1	1%	-2%	10%	-9%	11µM*	-4
CCOC(=O)N1CCC2(CC1)CC(=O)c1cc(O)ccc1O2	13%	-1%	-8%	0%	-12%[2.33 µM]	0
CC(C)(C)CC(=O)OCC(=O)Nc1cc(C(C)(C)C)nn1-c1ccccc1	9%	-6%	-24%	24µM*	17%[59 µM]	-3
O=C(CSc1nccn1Cc1ccc(F)cc1)Nc1ccc2c(c1)OCCO2	/	/	4%	/	-50%[59 µM]	/
Cc1ccc(-n2c(N)c(C(=O)Nc3ccccc3F)sc2=S)cc1C	-27%	2%	-6%	?	22µM*	-1
CC(=O)c1ccc(OCC(=O)Nc2cccc(S(=O)(=O)N3CCCC3)c2)cc1	/	-5%	-4%	-13%	20µM*	3
COc1cccc(C2=CC(c3ccc(C)cc3)n3ncnc3N2)c1 (stereo unspecified)	-10%	-3%	/	/	40µM*	/
Cc1nc2nc(C)c(NS(=O)(=O)c3ccc4c(c3)CCCC4)c(=O)n2[nH]1	16%	0%	-12%	4%	71µM*	1
O=C(NCc1ccc(F)cc1Cl)c1ccc(CSCc2ccccc2Cl)o1	/	/	2%	/	6%[59 µM]	/
c1ccc(-n2ncc3c(NCCN4CCCCC4)ncnc32)cc1	-10%	1%	-6%	-2%	45µM*	-5
Cc1cc(C)c2[nH]c(=O)c(C(c3nnnn3CC3CCCO3)N3CCCC(C)C3)cc2c1 (stereo unspecified)	22µM*	-1%	-2%	-4%	18µM*	1
CCCNC(=O)c1nc(C)n(-c2cc(Cl)ccc2Cl)n1	-1%	-5%	0%	21µM*	14%	1
CCc1cc2c(nc1CC)CCN(CC/C(C)=N/O[C@@H](C)CN1CCCCc3nc(C)c(C)cc31)C2	2%	/	/	/	/	/
c1cncc(-c2nc(NCc3ccco3)c3ccccc3n2)c1	79µM*	-1%	1%	-3%	?	2
CCOC(=O)/C(=N/Nc1ccc(Cl)cc1)Sc1nnnn1-c1ccc(C)cc1	-11%	5%	-8%	-7%	-5%[59 µM]	-1
